Laboratory results: publication PMC4336329 (PLoS ONE, 2015)
The whole screen tested about 310,000 compounds, of which about 14,000 (4.5%) showed an effect of 50% or more. The effect is printed as a negative number. Only a selection was taken, and strong results are over-represented in it overall.

biological target: human ether-à-go-go-related gene (hERG) potassium channel (human, UniProt Q12809); test: primary screen, population patch clamp on CHO cells stably expressing hERG; higher = less effect of the substance
Sequence (Q12809 whole entry, looked up): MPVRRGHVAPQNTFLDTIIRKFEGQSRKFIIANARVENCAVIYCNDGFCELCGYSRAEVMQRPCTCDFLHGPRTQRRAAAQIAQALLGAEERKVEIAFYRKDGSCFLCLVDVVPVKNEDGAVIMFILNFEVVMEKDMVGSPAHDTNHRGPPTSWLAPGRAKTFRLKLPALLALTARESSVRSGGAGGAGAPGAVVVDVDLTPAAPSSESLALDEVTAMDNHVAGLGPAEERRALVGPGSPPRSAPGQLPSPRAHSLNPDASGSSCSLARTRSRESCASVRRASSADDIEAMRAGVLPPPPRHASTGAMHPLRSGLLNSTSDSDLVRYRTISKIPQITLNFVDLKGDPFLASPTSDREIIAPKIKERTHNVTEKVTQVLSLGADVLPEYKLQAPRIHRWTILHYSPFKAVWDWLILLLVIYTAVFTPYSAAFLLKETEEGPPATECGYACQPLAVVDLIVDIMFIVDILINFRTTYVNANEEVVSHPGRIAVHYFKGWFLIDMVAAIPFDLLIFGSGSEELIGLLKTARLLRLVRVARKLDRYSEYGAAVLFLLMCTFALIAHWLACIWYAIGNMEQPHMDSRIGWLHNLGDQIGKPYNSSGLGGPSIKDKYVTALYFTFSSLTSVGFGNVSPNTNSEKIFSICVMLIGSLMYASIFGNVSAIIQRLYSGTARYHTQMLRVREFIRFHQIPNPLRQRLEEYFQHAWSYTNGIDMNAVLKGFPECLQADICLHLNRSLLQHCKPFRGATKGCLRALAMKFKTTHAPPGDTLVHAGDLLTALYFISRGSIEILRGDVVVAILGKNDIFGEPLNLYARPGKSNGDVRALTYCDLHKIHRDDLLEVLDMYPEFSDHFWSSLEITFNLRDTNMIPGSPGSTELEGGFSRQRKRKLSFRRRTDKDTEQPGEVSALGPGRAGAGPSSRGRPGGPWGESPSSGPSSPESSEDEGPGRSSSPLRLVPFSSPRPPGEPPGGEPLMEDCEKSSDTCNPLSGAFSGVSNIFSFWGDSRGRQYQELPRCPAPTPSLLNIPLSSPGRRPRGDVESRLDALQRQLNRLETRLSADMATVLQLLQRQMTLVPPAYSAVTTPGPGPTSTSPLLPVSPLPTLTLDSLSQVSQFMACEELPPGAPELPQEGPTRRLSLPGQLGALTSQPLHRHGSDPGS
Method: Briefly, Chinese hamster ovary (CHO) cells stably expressing the hERG channel were dislodged from tissue culture flasks and dispensed into PPC plates. […] During the recording, background leak currents were estimated by a 100 ms step to -80 mV from an initial holding potential of -70 mV and subtracted from the subsequent current measurement. The campaign was conducted in two phases using slight differences in recording protocol. In the first phase, the initial voltage pulse used a 100 ms step to -30 mV from a holding potential of -70 mV, a 2 s conditioning step to +25 mV, and a 2 s test step to -30 mV. During the second phase of the screen, the potential during the conditioning step was raised to +45 mV. In both phases of the campaign, a secondary voltage pulse was applied using the same parameters as the second phase initial pulse. The initial and secondary pulses were applied in the absence of compound, and upon application of 1 μM and 10 μM test concentrations. […]
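Note: peak tail current of the secondary pulse compared with the same well before compound.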

Row | Structure (SMILES) | hERG current change (%, negative = inhibition) at 10uM
1 | COc1ccc(-n2cc(-c3ccc(OC(F)F)cc3)[n+]3c2CCCCC3)cc1.[Br-] | -76.3%
2 | COc1ccc(C2=CC(c3ccc(C)cc3)n3nnnc3N2)cc1 (stereo not shown) | -6.67%
3 | CCC/C(=N\NC(=O)C1CC1)c1ccc(Br)cc1 | 11.9%
4 | CCN(Cc1nc2cc(OC)c(OC)cc2c(=O)[nH]1)C(=O)c1ccc(S(=O)(=O)N(C)C)cc1 | 4.07%
5 | O=C(N/N=C/c1cccs1)c1cnccn1 | -1.91%
6 | COCCNC(=O)C(c1ccc(F)cc1)N(CCOC)C(=O)CCC(=O)Nc1nccs1 (stereo not shown) | 0.0239%
7 | Cc1cccc(N2CCN(C(=O)c3ccc(Cl)c(S(=O)(=O)NCc4ccco4)c3)CC2)c1C | 4.75%
8 | CC(C)c1cccc(C(C)C)c1OC(=O)[C@H]1OC(C(C)(C)C)=C[C@@H]1c1ccccc1 | -6.97%
9 | O=C(COc1ccc(S(=O)(=O)N2CCCC2)cc1Cl)N1CCN(c2ccccc2)CC1 | -15.5%
10 | COc1ccccc1C(CCNCc1ccc(N(C)C)cc1)c1ccc(OC(C)C)cc1 (stereo not shown) | -73.8%
11 | CCN(CC)CCSc1nc2ccc(OC)cc2[nH]1.Cl | -64.7%
12 | OCC1(Cc2ccccc2)CCCN(Cc2cn[nH]c2-c2ccccc2)C1 (stereo not shown) | -16.4%
13 | CCOC(=O)c1ccc(NC(=O)CSc2nc(=O)n(CCN3CCOCC3)c3c2CCC3)cc1 | -32%
14 | COc1ccc(-c2csc(-c3ccccc3)n2)c(OC)c1 | 29.1%
15 | O=C(N/N=C/c1ccc(OC(=O)c2ccc3c(c2)OCO3)cc1)c1cncc(Br)c1 | 10.8%
16 | Cc1oc(-c2ccc(Cl)cc2)nc1CS(=O)CC(=O)NCCCN1CCN(Cc2ccccc2)CC1 (stereo not shown) | -62.1%
17 | Cc1ccc(C(=O)NCCN2CCCC2)cc1.Cl | -5.44%
18 | Cc1cc(C)c(C)c(S(=O)(=O)N2CCC(C(=O)NCC(c3ccccc3)N(C)C)CC2)c1C (stereo not shown) | -48.9%
19 | CCCCCc1nnc(NC(=O)C2CCCO2)s1 (stereo not shown) | -1.64%
20 | O=C(NCCCN1CCCCC1)C1CC(=O)N(CCc2ccccc2)C1 (stereo not shown) | 12.3%
21 | COc1ccc(NC(=O)COC(=O)[C@@H]2CCCN2S(=O)(=O)c2ccccc2F)c(OC)c1 | -18.2%
22 | CC1(c2nnc(Cc3ccccc3)o2)CC(c2cccc(F)c2)=NO1 (stereo not shown) | -3.35%
23 | CCc1ccc(NC(=O)CSc2nc(=O)n(CCCN3CCOCC3)c3c2CCCC3)cc1 | -54.7%

Row | Structure (SMILES) | hERG current change (%, negative = inhibition) at 10uM
24 | COC(=O)c1ccc2c(=O)n(CCN3CCOCC3)c(SCC(=O)Nc3ccc(C)cc3)nc2c1 | -69.5%
25 | CC(=O)Nc1cc(C(C)C)c(O)c(C(C)C)c1 | -4.37%
26 | COc1ccc(NC(=O)N(Cc2cc3cc(C)ccc3[nH]c2=O)CC2CCCO2)cc1 (stereo not shown) | -25.2%
27 | Cn1c(SCC(=O)c2ccccc2)nnc1-c1ccc(O)cc1 | -11.2%
28 | COc1ccc(-c2nnnn2C)cc1S(=O)(=O)NCCc1ccccc1 | -2.23%
29 | O=C(CSc1ncnc2ccccc12)NCC(=O)c1ccccc1 | 1.57%
30 | COc1ccc2[nH]c3c(c2c1)CCN1C(=O)N([C@@H](C)C(=O)NCc2ccco2)C(=O)[C@]31C | -53.8%
31 | O=C1CCN(CCc2ccccc2)CCN1[C@H](COc1ccccc1)Cc1ccccc1 | -78.6%
32 | COCCCNC(=O)c1ccc(CS(=O)(=O)c2ccccc2C)o1 | 7.74%
33 | Cn1cc(CN2CCC(n3nccc3NC(=O)CCc3ccccc3)CC2)cn1 | 16%
34 | CCOc1ccc(C(=O)N[C@H](C(=O)O)C(C)C)cc1 | 7.22%
35 | CC(=O)c1cccc(CN2CCC(n3nccc3NC(=O)CCOc3ccccc3)CC2)c1 | -3.2%
36 | CCOc1ccc(S(=O)(=O)N2CCCCC2)cc1NC(=O)c1c(CC)noc1C | 11.8%
37 | Cn1c(-c2ccccc2)cnc1NCc1ccccc1 | -21.3%
38 | O=C(c1ccccc1)N1CCN(c2ncccn2)CC1 | 17.6%
39 | COc1ccccc1CNC(=O)c1cccc2c1C(=O)N(Cc1cccnc1)C2 | -70.1%
40 | CCOc1cc(CNCCSc2nnnn2C)cc(Br)c1OCc1ccccc1.Cl | -23.1%
41 | N#Cc1ccccc1S(=O)(=O)N1CCC(C(=O)NCc2ccccc2CN2CCCC2)CC1 | -69.1%
42 | COc1ccc(-c2nc(SCC(=O)N3CCOCC3)n[nH]2)cc1 | -4.25%
43 | Cc1ccc(S(=O)(=O)N(C)C)cc1-n1c(SCC(=O)Nc2ccc(F)c(F)c2F)nc2ccccc2c1=O | 8.58%
44 | C=CCc1cccc2cc(C(=O)N3CCN(c4ccccn4)CC3)c(=O)oc12 | -38.9%
45 | CC(=O)c1ccc(N2CCN(C(=O)C3CCCN3S(=O)(=O)c3cccc4nsnc34)CC2)cc1 (stereo not shown) | -1.72%
46 | CCN(CC)CCCNC(=O)c1cc(Sc2nnc(C)s2)nc2ccccc12 | -40.4%
